We go through 45 molecules from PubChem BioAssay AID2685 (National Center for Advancing Translational Sciences (NCATS), 2010).

Among all 320,000 compounds or so, about 2,100 (0.66%) were called active. About 53% were inconclusive and are not listed. The call rests on the fitted dose curve; in most records, active means well fitted inhibition curve with a large enough effect in the signal ratio, with a control signal flat (not every such curve was filed as active); inconclusive means small, poorly fitted or top-dose-only effect, or effect the other way, or a change in a side signal; inactive means flat fitted curve, though single readings scatter; the % refers to the signal ratio. What follows is part of a selection rich in actives, with near analogues and random picks from the rest.
Potency means the concentration at half of the fitted maximal effect.

The nature of this assay: qHTS Assay for Lipid Storage Modulators in Drosophila S3 Cells.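 On cell number change: cells counted by Cell Tracker Red CMTPX staining in the red channel.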 On lipid storage change, negative = inhibition: on the % scale 0 is the no-effect control and ±100 the full control effect. The settings on record: BODIPY lipid droplet fluorescence, 18-24 h, cells fed with added oleic acid; cell number change: measured here: cell count max response; series mostly up to 46.1 µM; lipid storage change, negative = inhibition: at the top concentration. A digest of the protocol:
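Drosophila S3 cells got compounds at several concentrations plus oleic acid (400 uM solution). Laser-scanning cytometry with 488 nm excitation read lipid droplets at 500-530 nm and cells at 575-640 nm. Percent activity was relative to 20 uM Triacsin C.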
As to `COc1cn(-c2ccccc2)nc1C(=O)Nc1ccccc1`, the Potency was 0.92 µM (active) and the cell number change stood at 5.86%.

Turning to `COc1ccc(C)cc1NC(=O)CSc1nc2scc(C)c2c(=O)[nH]1`, the molecule was called inactive and the cell number change is 10.8%. In the case of `CCOC(=O)N1CCN(CC(O)COc2ccccc2C(C)CC)CC1` (stereo not given), the Potency is 3.66 µM (active) and the cell number change is 1.1%. Regarding `C/C(=N\NC(=O)c1ccc(-c2ccccc2)cc1)C1C(=O)c2ccccc2C1=O`, the molecule was called inactive and the cell number change is 2.31%. As for `O=C(NCCc1ccccc1)/C(=C\c1ccc([N+](=O)[O-])cc1)NC(=O)c1ccco1`, the call was inactive. Turning to `Cn1cc(CN2CCCC(CNC(=O)c3ccc4c(c3)OCO4)C2)c2ccccc21` (stereo not given), the “lipid storage change, negative = inhibition” value was 13.4% (inactive) and the cell number change is -1.43%. On to `CC(C)(C)OC(=O)[C@H](NC(=O)OCc1ccccc1)c1ccccc1`, for which the result was inactive and the cell number change is -4.27%. As to `O=C(Nc1cccc2ncccc12)c1ccc([N+](=O)[O-])o1`, the Potency is 16.4 µM (active) and the cell number change is 26.1%. Take `CCOC(=O)c1cccc(NC(=O)CNC(=O)C2CCCCC2)c1`: the call was inactive and the cell number change is 12.1%. On to `CCOC(=O)N=S(N)(=O)c1ccc(Cl)cc1` (stereo not given), for which the “lipid storage change, negative = inhibition” value is -21% (inactive) and the cell number change was found to be -0.647%. On to `COc1cccc(NC(=O)C(C)Sc2nnc(C3CC3)n2C2CC2)c1` (stereo not given), for which the outcome was inactive and the cell number change is -1.32%. For the molecule `CCn1c(SC)nc2cc(S(=O)(=O)N3CCCCC3)ccc21`, the call was inactive and the cell number change is -3.03%. For the molecule `CCCS(=O)(=O)Nc1cccc(-c2ccc3nnc(C)n3n2)c1`, the molecule was classed as inactive and the cell number change is 7.15%. For `COc1ccc(NC(C)=[N+](C)CCNS(=O)(=O)c2ccc(Cl)cc2)cc1`, the “lipid storage change, negative = inhibition” value is 27.3% (inactive).

Take `COc1ccc(CC(=O)OCC(=O)N2N=C(c3ccccc3)CC2c2ccc(OC)cc2)cc1` (stereo not given): the “lipid storage change, negative = inhibition” value was 6.9% (inactive) and the cell number change was 9.3%. As for `COc1ccc(CNC(=O)CN(Cc2ccc(Cl)cc2)S(C)(=O)=O)cc1`, the “lipid storage change, negative = inhibition” value is 6.59% (inactive) and the cell number change is 15.2%. Consider `Cc1cc([N+](=O)[O-])ccc1NCc1ccccc1[N+](=O)[O-]`, for which the “lipid storage change, negative = inhibition” value is 13.6% (inactive) and the cell number change was 7.15%. In the case of `O=C(CCn1c(=O)[nH]c2ccsc2c1=O)N1CCN(Cc2ccc3c(c2)OCO3)CC1`, the “lipid storage change, negative = inhibition” value is -1.99% (inactive).

With `Cc1ccc(S(=O)(=O)N2CCN(C(=O)CSc3ncn[nH]3)CC2)cc1`, the Potency was 16.4 µM (active) and the cell number change is 5.31%. For `c1ccc(C[n+]2c(-c3ccccc3)csc2Nc2ccccc2)cc1`, the molecule was classed as inactive and the cell number change was found to be -10.6%. As to `O=C(/C=C/c1cccs1)c1cc(Cl)ccc1O`, the molecule was classed as inactive and the cell number change is 3.94%.

For `COCCSc1nnc(NC(=O)COC)s1`, the Potency is 25.9 µM (active) and the cell number change was -16.2%. With `O=C(NC1CCCCC1)c1cccnc1C(=O)O`, the outcome was inactive and the cell number change was -11.4%. With `O=c1c2ccccc2c(-c2ccccc2)nn1-c1ccccn1`, the “lipid storage change, negative = inhibition” value is 21.9% (inactive). Turning to `Cc1ccc(C2=NNC(=O)C(P(=O)(c3ccccc3)c3ccccc3)C2)cc1` (stereo not given), the “lipid storage change, negative = inhibition” value was 23.4% (inactive) and the cell number change was 21.3%. As to `Cn1c(SCC(=O)Nc2nccs2)nnc1-c1ccco1`, the molecule was classed as inactive and the cell number change was found to be 19.7%. For `Cc1ccc(C(=O)OCC(=O)Nc2ccc3c(c2)OCO3)cc1S(=O)(=O)N1CCOCC1`, the “lipid storage change, negative = inhibition” value is 12.5% (inactive) and the cell number change came out at -2.32%. Regarding `Cc1noc(C)c1COc1ccccc1C(=O)N(C)Cc1ccc(F)cc1`, the cell number change is -12.5% and the lipid storage change, negative = inhibition was 19.1% [at 0.0737 µM] (inactive).

`C/C=C\C=C\C(=O)Nc1cccc(C2=NOC3(C2)C[C@H](C(N)=O)N(C(=O)c2ccccc2C(=O)c2ccccc2)C3)c1` (stereo not given in full): the “lipid storage change, negative = inhibition” value is 8.24% (inactive) and the cell number change stood at 1.47%. Regarding `COc1ccc(NC(=O)CCC(=O)OC(C(=O)c2ccccc2)c2ccccc2)cc1` (stereo not given), the “lipid storage change, negative = inhibition” value is -9.84% (inactive) and the cell number change came to -23.4%. With `COCCN1C(=O)N[C@@H](c2ccco2)C(C(C)=O)=C1C`, the molecule was classed as inactive and the cell number change turned out to be 3.8%. The matching figures for `COc1ccc(-c2nc(CCNC(=O)c3ccc(Br)o3)cs2)cc1`: “inactive” and 29.2%.

As for `COC(=O)[C@@H](Cc1ccccc1)NC(=O)[C@H]1CCC(=O)N1C(=O)OCc1ccccc1`, the Potency is 7.31 µM (active) and the cell number change is -26.7%. Turning to `O=C(N/N=C/c1ccccc1C(=O)O)c1cccc(S(=O)(=O)N2CCOCC2)c1`, the “lipid storage change, negative = inhibition” value is 4.8% (inactive) and the cell number change was 10.2%. For the molecule `CN1CCCN(C(=O)c2c(F)cccc2Cl)CC1`, the Potency was 1.64 µM (active) and the cell number change is -3.31%. In the case of `Cc1ccc(OCc2nnc(NC(=O)OCC(C)C)s2)cc1`, the Potency is 18.4 µM (active) and the cell number change stood at 0.0966%.

In the case of `O=C(C#Cc1ccccc1)Nc1ccc(F)cc1`, the outcome was inactive and the cell number change was -2.07%. In the case of `COC(=O)c1ccc(NC(=O)c2ccc(NS(=O)(=O)c3cccc4cccnc34)cc2)cc1`, the “lipid storage change, negative = inhibition” value was 4.09% (inactive) and the cell number change was -0.185%. The matching figures for `COc1cc(OC)c(OC)cc1CN1CCCC(C(=O)N2CCCCC2)C1` (stereo not given): 0.198% (inactive) and -0.267%.

Turning to `COc1ccc(C(=O)Nc2ccc(C(F)(F)F)n(C)c2=O)cc1`, the “lipid storage change, negative = inhibition” value was 16.1% (inactive) and the cell number change was found to be 6.54%. The matching figures for `CC[n+]1c(C)n(-c2ccccc2)c2ccc(C(=O)OC)cc21`: 0.792% (inactive) and 6.2%.

On to `COc1ccc(Cl)cc1C(=O)NNC(=O)c1cccnc1`, for which the molecule was called inactive. As to `CCOC(=O)/C(N=O)=C(\O)C1CCN(C(=O)OCC)CC1`, the “lipid storage change, negative = inhibition” value is -5.07% (inactive) and the cell number change was found to be 1.9%. With `CCc1ccc(NC(=O)CN2C(=O)CC(C)S(=O)(=O)c3ccccc32)cc1` (stereo not given), the Potency is 20.6 µM (active) and the cell number change is 4.2%.

Turning to `O=C(CCN1C(=O)/C(=C/c2ccc(F)cc2)SC1=S)N[C@@H](CO)Cc1ccccc1`, the Potency is 29.1 µM (active) and the cell number change is -1.15%.
